Experimental data from PubChem BioAssay (Tox21).
Values joined by “and” are separate entries in the source; they are usually repeats but may differ in a detail not shown here. Equal entries are not always repeated. Results filed as inconclusive are left out. Active and inactive are the calls of the source. Calls come from the whole dose curve.

Experiment: qHTS assay to identify small molecule antagonists of the sonic hedgehog signaling (Shh) pathway (AID 1259369); note: nearly all actives have a fitted effect of over 45% in size
Conditions: NIH/3T3 Gli1-Luc reporter, Shh antagonist, luminescence 24 h; series mostly up to 92.4 µM
In short: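 Antagonist mode: compound added to 3T3 Gli1-Luc cells followed by conditioned-medium stimulation, 24 h at 37 C, 5% CO2. Inhibition taken as loss of Gli1-driven luciferase luminescence.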
Potency is the fitted concentration of half-maximal effect.

Row | SMILES | Potency
1 | CN(C)CCc1c[nH]c2cccc(O)c12 | 53.9 µM (active)
2 | c1cc[c]([Sb]([c]2ccccc2)[c]2ccccc2)cc1 | 12.2 µM (active)
3 | CCCCN(CCCC)C(=S)[S-].CCCCN(CCCC)C(=S)[S-].[Zn+2] | 4.85 µM (active)
4 | Oc1ccc(C2(c3ccc(O)cc3)CCCCC2)cc1 | 46 µM (active)
5 | Cl/C=C\CCl | inactive
6 | COc1ccc(N)cc1N | 3.55 µM (active) and 8.29 µM (active)
7 | Clc1ccc(CO/N=C(\Cn2ccnc2)c2ccc(Cl)cc2Cl)c(Cl)c1 | 4.73 µM (active)
8 | Clc1ccc(CSC(Cn2ccnc2)c2ccc(Cl)cc2Cl)cc1 (stereo not given) | inactive
9 | CCCCCCCCCCCCCCCC[n+]1ccccc1 | 508 nM (active) and 30.6 nM (active) and 21.4 nM (active)
10 | CC(=O)[O-].CC(=O)[O-].[Hg+2] | 0.686 µM (active)
11 | CCCOCC(=Nc1ccc(Cl)cc1C(F)(F)F)n1ccnc1 | 9.68 µM (active)
12 | CN(C)c1ccc(N=Nc2ccccc2)cc1 | inactive
13 | [Hg+2].[I-].[I-] | 0.545 µM (active)
14 | O=[N+]([O-])c1c2ccccc2cc2ccccc12 | 67.8 µM (active)
15 | C=CCC1=C(C)C(OC(=O)C2C(C=C(C)C)C2(C)C)CC1=O (stereo not given) | 16.3 µM (active)
16 | Clc1ccc(CCC(Cn2ccnc2)Sc2c(Cl)cccc2Cl)cc1 (stereo not given) | 2.98 µM (active)
17 | CC(C)CC(C)Nc1ccc(Nc2ccccc2)cc1 (stereo not given) | 12 µM (active)
18 | CCCN(CCC)c1c([N+](=O)[O-])cc(S(N)(=O)=O)cc1[N+](=O)[O-] | 4.86 µM (active)
19 | Oc1c(Br)c(Br)c(Br)c(Br)c1Br | 19.4 µM (active)
20 | Fc1cccc(Cl)c1CCl | inactive
21 | O=C(Nc1ccc2[nH]ccc2c1)c1cc2cc(F)ccc2n1Cc1cccc(F)c1 | 24.3 µM (active)
22 | N#CCCC(Br)(C#N)CBr (stereo not given) | 21.7 µM (active)
23 | CC(=O)Nc1ccc2c(c1)Cc1ccccc1-2 | inactive
24 | CC1CCC(C(C)C)C(OC(=O)c2ccccc2N)C1 (stereo not given) | 26.9 µM (active)
25 | CN(C)S(=O)(=O)N(SC(F)(Cl)Cl)c1ccccc1 | 2.17 µM (active)
26 | O=[N+]([O-])c1cc(C(F)(F)F)c(Cl)c([N+](=O)[O-])c1Cl | 4.86 µM (active)
27 | CC1(C)[C@H](C(=O)O[C@H](C#N)c2cccc(Oc3ccccc3)c2)[C@@H]1/C=C(\Cl)C(F)(F)F | inactive
28 | N#Cc1ccccc1Cl | inactive
29 | CN(C)C(=S)S | 4.95 µM (active) and 962 nM (active) and 3.44 µM (active)
30 | CSCCCN=C=S | inactive
